Consider six compounds from PubChem BioAssay.

Assay [1] concerns Plasmodium falciparum Sir2 (PF13_0152, Sir2A). Put plainly: Plasmodium falciparum Sir2A binding compounds – biochemical, small-molecule microarray, 635 nm fluorescence, primary screen (AID 1098).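 Also: score merges spot fluorescence intensity with its signal-to-noise ratio.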 The following applies: fluorescence 635 nm, higher = more signal.
Assay [2] can be described thus: probe aDKK1 binding to arrayed compounds – biochemical, biotinylated probe, 635/667 nm fluorescence, primary screen (AID 1099).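 Also: score merges 667nm spot fluorescence with signal to noise across triplicate slides.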 The following applies: small-molecule microarray, higher = more signal.
A short description of assay [3]: probe aCHRDL2 binding to arrayed compounds – biochemical, biotinylated probe, 635/667 nm fluorescence, primary screen (AID 1100). The following applies: small-molecule microarray, higher = more signal.
Assay [4] in a line: change in splice reporter luminescence, either direction, cell-based, HEK293, spliceosome inhibition project, primary screen (AID 1101).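 Also: HEK293 cells carrying a splicing-competent luciferase reporter gene; test concentration not given here.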 The conditions noted are these: HEK293 splicing luciferase reporter, 24 h, higher = more signal, called active from +8 up or from −8 down. A general note: In a reporter assay the amount or activity of a reporter protein is the signal.
In assay [5] the target is Fibroblast growth factor 10 (Homo sapiens) (UniProt O15520). Nature of the assay: compounds binding fibroblast growth factor 10 – biochemical, small-molecule microarray, 635 nm fluorescence, primary screen (AID 1102). The conditions noted are these: FGF10 binding, fluorescence 635 nm, higher = more signal.
Assay [6] concerns glycogen synthase kinase-3 (GSK3A per assay name; protocol says GSK3B). Put plainly: compounds binding glycogen synthase kinase-3 – biochemical, small-molecule microarray, 635 nm fluorescence, GSK3A, primary screen (AID 1103). Also: the record names both GSK3A and GSK3B. The conditions noted are these: fluorescence 635 nm, higher = more signal.
In assay [7] the target is Epidermal growth factor receptor (Homo sapiens) (UniProt P00533). Put plainly: compounds binding epidermal growth factor receptor – biochemical, small-molecule microarray, 635 nm fluorescence, primary screen (AID 1104).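 Also: score merges 667 nm emission intensity with spot signal to noise over triplicate slides.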 The following applies: EGFR binding, higher = more signal.
Assay [8] addresses Follistatin-related protein 3 (Homo sapiens) (UniProt O95633). Nature of the assay: compounds binding follistatin-related protein 3 – biochemical, small-molecule microarray, 635 nm fluorescence, primary screen (AID 1105).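 Also: score merges emission near 667 nm and signal to noise per printed spot across three slides.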 The conditions noted are these: FSTL3 binding, higher = more signal.
For assay [9], the target named is Dickkopf-related protein 1 (Homo sapiens) (UniProt O94907). Nature of the assay: small molecules binding DKK1 protein – biochemical, small-molecule microarray, 635 nm fluorescence scan, primary screen (AID 1106).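 Also: score merges emission near 667 nm with signal to noise over three replicate slides.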 The conditions noted are these: higher = more signal.
In assay [10] the test system is Inhibin beta A chain (activin A). Nature of the assay: small molecules binding activin A – biochemical, small-molecule microarray, 635 nm fluorescence scan, primary screen (AID 1107).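 Also: mouse activin A protein probed at 4.33 µg/mL on printed slides; score merges bound-protein fluorescence near 667 nm with spot signal-to-noise.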 The following applies: INHBA, higher = more signal.
Assay [11] relates to Human papillomavirus type 1a protein E7 (residues 44-93). Put plainly: small molecules binding HPV E7 44-93 – biochemical, small-molecule microarray, residues 44-93, 635 nm fluorescence, primary screen (AID 1108).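 Also: E7 fragment applied at 1 µg/mL in TBST for 1 h at 4 C; score combines spot fluorescence with its signal to noise ratio.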 The conditions noted are these: fluorescence 635 nm, higher = more signal.
Assay [12] is described as follows: hepatitis C replication reporter changes, two-sided – Huh7 cells, luciferase reporter, HCV replication inhibitor project, primary screen (AID 1109).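 Also: huh7 hepatoma cells harbouring a luciferase neomycin HCV replicon reporter; luciferase luminescence as measure of HCV replicon replication; test concentration not given here.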 The conditions noted are these: Huh7 HCV replicon luciferase reporter, 48 h; higher = more signal.
Assay [13] deals with Left-right determination factor 2 (Homo sapiens) (UniProt O00292). Put plainly: small molecules binding LEFTY2 protein – biochemical, small-molecule microarray, 635 nm fluorescence scan, primary screen (AID 1110). The following applies: higher = more signal.
The target of assay [14] is Calmodulin-1 (Homo sapiens) (UniProt P0DP23). Nature of the assay: small molecules binding calmodulin-1 with EGTA – biochemical, small-molecule microarray, Cy5-labelled CALM1, profiling panel (AID 1111).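 Also: labelled calmodulin applied in Tris saline Tween buffer holding calcium plus EGTA and DTT.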 The conditions noted are these: Cy5-CALM1 binding fluorescence, higher = more signal.
For assay [15] the target is unchanged. Put plainly: small molecules binding Ca-loaded calmodulin-1 – biochemical, small-molecule microarray, Cy5-labelled CALM1, plus calcium, artefact control for SMM control-protein annotation, profiling panel (AID 1112).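 Also: score merges spot fluorescence with signal to noise from triplicate slides.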 The following applies: Cy5-CALM1 binding fluorescence, higher = more signal.
Assay [16] is described as follows: probe aWnt5a binding to arrayed compounds – biochemical, biotinylated probe, 635/667 nm fluorescence, primary screen (AID 1113).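 Also: score merges 667 nm fluorescence intensity with signal-to-noise per printed feature.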 The following applies: small-molecule microarray, higher = more signal.
The nature of assay [17]: probe aShh binding to arrayed compounds – biochemical, biotinylated probe, 635/667 nm fluorescence, primary screen (AID 1114).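 Also: probe is biotin-labelled aShh protein from a stem cell growth factor screen; measures binding of labelled protein to compounds printed on the slide; score merges feature fluorescence at 667 nm with signal-to-noise.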 The following applies: small-molecule microarray, higher = more signal.
Assay [18] is described as follows: probe aNog binding to arrayed compounds – biochemical, biotinylated probe, 635/667 nm fluorescence, primary screen (AID 1115).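 Also: probe is biotinylated aNog protein used at 0.15 µg/mL for 1 h at 4 C; z-score combines 667 nm fluorescence of each spot with its signal to noise.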 The following applies: small-molecule microarray, higher = more signal.
Assay [19] deals with Torsin-1A-interacting protein 1 (Homo sapiens) (UniProt Q5JTV8). Put plainly: compound microarray binding of lysate hLAP1 – cell lysate, small-molecule microarray, COS7 lysate, 635/667 nm fluorescence, primary screen (AID 1116). The conditions noted are these: 635 nm fluorescence, higher = more signal.
For assay [20], the target named is Alpha-bungarotoxin (Bungarus multicinctus) (UniProt P60615). Put plainly: compounds binding labelled alpha-BTX control protein – biochemical, small-molecule microarray, Alexa647 label, 635/667 nm fluorescence, artefact control for SMM control protein annotation, profiling panel (AID 1117). The conditions noted are these: alpha-BTX-A647 binding fluorescence, higher = more signal.

Active and inactive are the calls of the source.

Alpha-bungarotoxin (Bungarus multicinctus), sequence (P60615 whole entry, looked up): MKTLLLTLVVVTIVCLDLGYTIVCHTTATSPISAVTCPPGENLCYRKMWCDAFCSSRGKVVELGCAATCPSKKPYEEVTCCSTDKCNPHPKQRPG
Torsin-1A-interacting protein 1 (Homo sapiens), sequence (Q5JTV8 whole entry, looked up): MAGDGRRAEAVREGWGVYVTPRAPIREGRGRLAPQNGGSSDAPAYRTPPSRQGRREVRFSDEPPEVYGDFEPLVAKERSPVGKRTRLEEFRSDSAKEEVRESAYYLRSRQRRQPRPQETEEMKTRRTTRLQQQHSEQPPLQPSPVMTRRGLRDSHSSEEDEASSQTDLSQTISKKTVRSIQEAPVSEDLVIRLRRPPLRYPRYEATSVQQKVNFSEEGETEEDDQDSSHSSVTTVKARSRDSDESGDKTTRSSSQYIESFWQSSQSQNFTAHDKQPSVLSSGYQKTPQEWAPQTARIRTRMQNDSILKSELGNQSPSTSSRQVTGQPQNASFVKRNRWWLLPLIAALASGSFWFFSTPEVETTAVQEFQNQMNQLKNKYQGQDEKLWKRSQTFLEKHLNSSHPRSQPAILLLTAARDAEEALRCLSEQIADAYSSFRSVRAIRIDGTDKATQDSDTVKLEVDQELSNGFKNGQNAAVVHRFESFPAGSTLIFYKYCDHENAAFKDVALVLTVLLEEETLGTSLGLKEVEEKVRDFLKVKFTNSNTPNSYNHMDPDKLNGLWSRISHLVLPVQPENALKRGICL
Left-right determination factor 2 (Homo sapiens), sequence (O00292 whole entry, looked up): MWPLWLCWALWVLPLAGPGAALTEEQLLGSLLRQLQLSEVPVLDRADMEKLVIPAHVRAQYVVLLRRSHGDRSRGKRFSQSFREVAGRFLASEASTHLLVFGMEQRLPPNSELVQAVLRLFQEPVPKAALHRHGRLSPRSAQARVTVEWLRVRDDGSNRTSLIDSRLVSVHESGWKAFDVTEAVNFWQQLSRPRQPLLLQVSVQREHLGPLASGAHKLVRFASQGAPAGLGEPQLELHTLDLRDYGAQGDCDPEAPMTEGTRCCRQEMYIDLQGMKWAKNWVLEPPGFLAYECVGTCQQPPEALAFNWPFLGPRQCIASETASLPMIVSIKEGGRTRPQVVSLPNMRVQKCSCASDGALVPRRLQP
Dickkopf-related protein 1 (Homo sapiens), sequence (O94907 whole entry, looked up): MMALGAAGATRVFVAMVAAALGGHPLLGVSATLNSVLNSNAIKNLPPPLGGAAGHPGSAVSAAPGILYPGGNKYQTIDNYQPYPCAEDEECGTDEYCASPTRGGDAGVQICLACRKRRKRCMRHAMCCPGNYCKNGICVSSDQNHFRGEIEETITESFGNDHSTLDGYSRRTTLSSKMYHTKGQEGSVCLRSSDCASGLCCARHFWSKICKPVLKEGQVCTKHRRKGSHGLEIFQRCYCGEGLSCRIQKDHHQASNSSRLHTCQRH
Epidermal growth factor receptor (Homo sapiens), sequence (P00533 whole entry, looked up): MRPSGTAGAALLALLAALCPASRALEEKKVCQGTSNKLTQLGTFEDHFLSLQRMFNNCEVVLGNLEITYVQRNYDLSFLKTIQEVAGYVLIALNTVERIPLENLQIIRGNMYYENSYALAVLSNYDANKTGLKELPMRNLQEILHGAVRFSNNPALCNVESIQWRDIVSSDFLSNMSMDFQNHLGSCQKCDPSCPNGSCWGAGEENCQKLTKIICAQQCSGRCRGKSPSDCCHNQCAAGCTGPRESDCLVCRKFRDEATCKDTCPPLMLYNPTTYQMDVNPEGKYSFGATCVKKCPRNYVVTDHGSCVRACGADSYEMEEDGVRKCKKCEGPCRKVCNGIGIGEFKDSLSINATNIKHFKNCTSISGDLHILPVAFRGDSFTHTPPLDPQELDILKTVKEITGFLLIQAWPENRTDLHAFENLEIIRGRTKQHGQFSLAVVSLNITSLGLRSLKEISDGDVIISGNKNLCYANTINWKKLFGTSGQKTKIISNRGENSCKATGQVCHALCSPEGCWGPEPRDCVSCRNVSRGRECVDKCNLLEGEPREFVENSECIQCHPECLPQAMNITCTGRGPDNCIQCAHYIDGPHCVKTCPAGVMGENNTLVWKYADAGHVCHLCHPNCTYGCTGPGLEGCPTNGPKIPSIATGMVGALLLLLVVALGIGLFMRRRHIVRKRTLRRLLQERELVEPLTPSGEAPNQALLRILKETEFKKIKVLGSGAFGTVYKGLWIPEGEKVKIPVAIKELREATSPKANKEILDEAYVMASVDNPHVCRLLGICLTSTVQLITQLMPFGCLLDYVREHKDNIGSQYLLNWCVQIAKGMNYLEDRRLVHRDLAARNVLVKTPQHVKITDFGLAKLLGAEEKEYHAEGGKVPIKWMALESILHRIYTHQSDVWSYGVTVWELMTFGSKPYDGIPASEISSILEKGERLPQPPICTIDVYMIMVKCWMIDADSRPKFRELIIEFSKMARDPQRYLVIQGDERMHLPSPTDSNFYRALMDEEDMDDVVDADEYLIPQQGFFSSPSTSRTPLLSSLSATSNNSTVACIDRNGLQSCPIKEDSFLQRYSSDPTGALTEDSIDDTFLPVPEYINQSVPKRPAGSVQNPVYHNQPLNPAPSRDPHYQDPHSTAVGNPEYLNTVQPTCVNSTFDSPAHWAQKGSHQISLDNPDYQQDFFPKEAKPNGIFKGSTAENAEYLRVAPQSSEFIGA
Follistatin-related protein 3 (Homo sapiens), sequence (O95633 whole entry, looked up): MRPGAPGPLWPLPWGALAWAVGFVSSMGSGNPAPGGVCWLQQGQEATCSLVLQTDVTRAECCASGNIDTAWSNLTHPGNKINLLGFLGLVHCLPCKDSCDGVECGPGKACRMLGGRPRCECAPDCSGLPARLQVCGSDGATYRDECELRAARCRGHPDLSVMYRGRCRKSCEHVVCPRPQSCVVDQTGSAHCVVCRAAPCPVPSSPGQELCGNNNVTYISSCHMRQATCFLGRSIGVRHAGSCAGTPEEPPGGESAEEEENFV
Fibroblast growth factor 10 (Homo sapiens), sequence (O15520 whole entry, looked up): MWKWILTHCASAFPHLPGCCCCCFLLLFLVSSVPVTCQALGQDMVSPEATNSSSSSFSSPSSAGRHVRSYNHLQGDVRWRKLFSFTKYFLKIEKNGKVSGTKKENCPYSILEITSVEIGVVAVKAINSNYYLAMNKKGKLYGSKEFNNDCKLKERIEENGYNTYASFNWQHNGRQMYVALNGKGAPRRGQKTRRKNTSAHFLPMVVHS

For `[N-]=[N+]=NCc1ccccc1C[C@]1(C(=O)N2CCCCC2)N=C(c2ccc(OCCCO)cc2)O[C@H]1c1ccccc1CN=[N+]=[N-]`, the composite z-score in assay [1] is 0.751; in assay [2], 0.518; in [3], 0.885; in [5], 0.924; in assay [6], 0.65; in assay [7], -0.107. Besides, the composite z-score was 0.556 in assay [8]; -0.531 in assay [9]; 0.212 in assay [10]; 1.41 in assay [11]; -0.406 in [13]; 1.67 in assay [14]. Also, the composite z-score turned out to be 0.855 in [15]; 0.0375 in assay [16]; 0.503 in [17]; 1.25 in assay [18]; 1.95 in [19]; 1.11 in [20]. Also, the z-score was 0.324 (inactive) in assay [4] and -2.73 in [12].
For the compound `C=CCC(OC(C)=O)[C@@H]1[C@@H](N(Cc2ccc(-c3ccccc3)cc2)C(=O)c2ccc(C)cc2)c2cc(OCCCO)ccc2N1C(=O)c1ccc(-c2ccccc2)cc1` (stereo not given in full), the composite z-score in assay [1] is -0.151; in assay [2], 0.434; in [3], 0.536; in assay [5] it was 0.104; in [6], -0.176; in [7], -0.0222. Also, the composite z-score in [8] is -0.023; in assay [9], -0.0546; in assay [10] it was 1.42; in [11], -0.0852; in assay [13], 0.181; in [14], 0.218. Also, the composite z-score in [15] was 1.22; in assay [16], -0.101; in assay [17], 0.0611; in assay [18], 0.15; in assay [19], 0.116; in [20], 0.523. For the same compound, the z-score was -2.28 (inactive) in [4] and -0.13 in assay [12].
On to `O=C1O[C@@H](c2ccccc2)[C@@H](c2ccccc2)N2[C@@H](c3ccc(O)cc3)[C@]3(C(=O)Nc4ccccc43)[C@@H](C(=O)N3CCN(c4ncccn4)CC3)[C@H]12`, for which the composite z-score in assay [1] was 1.13; in [2], 0.413; in assay [3] it was 0.535; in assay [5], -0.0898; in [6], 0.202; in [7], -0.366. For the same compound, the composite z-score in assay [8] was 0.0146; in [9], -0.21; in [10], -0.437; in assay [11], 0.746; in assay [13], -0.389; in [14] it was 0.874. The composite z-score in [15] is 1.09; in [16], -0.105; in assay [17], 0.182; in assay [18], 0.0486; in [19] it was 0.0398; in [20], 1.16. Further, the z-score is -0.547 (inactive) in assay [4] and -1.91 in assay [12].
As for `O=C1C2C=CC(C(O)C(c3ccccc3)c3ccccc3)N(Nc3ccc([N+](=O)[O-])cc3)C2C(=O)N1c1ccccc1` (stereo not given), the composite z-score in assay [1] turned out to be 0.375; in assay [2], 0.569; in [3], 0.767; in [5] it was 1.04; in [6], 1.32; in assay [7], 0.66. Also, the composite z-score in [8] stood at 0.955; in [9] it was 0.331; in [10] it was 0.814; in [11], 1.46; in assay [13] it was 0.737; in assay [14], 0.858. Besides, the composite z-score in assay [15] was 0.808; in [16], 0.122; in assay [17], -0.0211; in assay [18], 0.676; in assay [19], 0.935; in assay [20], 1.42. The values for the z-score in [4] and in [12] were 0.597 (inactive) and -0.871, respectively.
As for `O=C1O[C@@H](c2ccccc2)[C@@H](c2ccccc2)N2[C@@H](c3ccccc3OCCO)[C@]3(C(=O)Nc4ccc(C#CC5=CCCCC5)cc43)[C@@H](C(=O)O)[C@H]12`, the composite z-score in [1] was found to be 1.17; in assay [2] it was 0.702; in assay [3] it was 0.51; in assay [5], 0.289; in [6] it was 1.04; in assay [7] it was 0.309. Also, the composite z-score was 0.87 in [8]; 0.471 in assay [9]; 1.09 in [10]; 0.799 in [11]; 0.0802 in [13]; 1.7 in assay [14]. For the same compound, the composite z-score is 0.957 in assay [15]; -0.0539 in [16]; 0.13 in assay [17]; 0.0014 in [18]; 0.612 in assay [19]; 1.77 in assay [20]. Also, the z-score in assay [4] is -2.47 (inactive); in [12] it was -2.28.
Turning to `COc1ccc(NN2C(C(O)c3cc(OC)c(OC)c(OC)c3)C=CC3C(=O)N(C4CCCCC4)C(=O)C32)cc1` (stereo not given), the composite z-score is 0.573 in [1]; 1.16 in assay [2]; 1.31 in assay [3]; 0.672 in assay [5]; 1.04 in assay [6]; -0.187 in [7]. The composite z-score in assay [8] is 0.563; in [9], -0.61; in assay [10] it was 0.973; in assay [11], 1.22; in assay [13] it was -0.346; in assay [14], 1.58. For the same compound, the composite z-score in [15] is 0.509; in assay [16], 0.114; in assay [17] it was -0.226; in assay [18], 0.273; in assay [19], 0.479; in assay [20] it was 1.96. Besides, the z-score was -0.617 (inactive) in assay [4] and -1.92 in assay [12].
